± gives the standard deviation of the averaged measurements. The full data set covers some 5,400 targets. This sample favours those with the largest changes.
Compound: Nc1nc2c(ncn2[C@@H]2O[C@H](COP(=O)(O)OP(=O)(O)OP(=O)(O)O)[C@@H](O)[C@H]2O)c(=O)[nH]1 [guanosine triphosphate]
Assay: NP40-soluble protein abundance relative to vehicle (solubility fold change) (ratio); higher = more soluble protein in presence of GTP
Outline: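 Eight concentrations, 0.1 to 10 mM, were tested on Jurkat crude lysate for 10 min at room temperature and then 3 min at 37 °C, in three independent experiments. The lysate was solubilised with 0.8% NP40 and benzonase, ultracentrifuged, and the supernatant TMT-labelled for LC-MS/MS. Each value is the fold change against the detergent-processed vehicle in its own replicate, from vsn-normalised intensities.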

UniProt P11216, sequence (P11216 whole entry): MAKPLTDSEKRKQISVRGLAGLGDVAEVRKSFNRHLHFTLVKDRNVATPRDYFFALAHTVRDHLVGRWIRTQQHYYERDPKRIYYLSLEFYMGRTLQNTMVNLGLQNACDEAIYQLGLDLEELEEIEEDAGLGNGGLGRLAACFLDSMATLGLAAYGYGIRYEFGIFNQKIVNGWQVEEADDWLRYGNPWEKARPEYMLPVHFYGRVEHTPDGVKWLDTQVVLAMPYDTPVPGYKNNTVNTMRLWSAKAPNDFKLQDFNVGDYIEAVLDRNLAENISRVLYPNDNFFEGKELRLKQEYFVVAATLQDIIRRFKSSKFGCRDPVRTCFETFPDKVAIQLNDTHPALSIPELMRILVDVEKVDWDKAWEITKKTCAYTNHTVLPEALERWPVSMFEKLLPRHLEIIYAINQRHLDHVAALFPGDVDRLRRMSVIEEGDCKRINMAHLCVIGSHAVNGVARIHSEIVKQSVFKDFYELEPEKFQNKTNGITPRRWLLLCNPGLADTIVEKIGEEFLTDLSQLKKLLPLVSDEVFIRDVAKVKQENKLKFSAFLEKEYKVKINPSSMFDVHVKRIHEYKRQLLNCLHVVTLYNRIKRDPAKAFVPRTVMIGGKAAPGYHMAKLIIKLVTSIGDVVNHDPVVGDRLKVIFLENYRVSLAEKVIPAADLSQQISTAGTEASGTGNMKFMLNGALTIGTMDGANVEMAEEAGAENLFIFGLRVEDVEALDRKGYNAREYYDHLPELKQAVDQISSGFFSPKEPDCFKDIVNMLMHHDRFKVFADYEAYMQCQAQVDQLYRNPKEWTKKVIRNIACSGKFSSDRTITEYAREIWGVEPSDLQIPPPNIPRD
UniProt P10412, sequence (P10412 whole entry): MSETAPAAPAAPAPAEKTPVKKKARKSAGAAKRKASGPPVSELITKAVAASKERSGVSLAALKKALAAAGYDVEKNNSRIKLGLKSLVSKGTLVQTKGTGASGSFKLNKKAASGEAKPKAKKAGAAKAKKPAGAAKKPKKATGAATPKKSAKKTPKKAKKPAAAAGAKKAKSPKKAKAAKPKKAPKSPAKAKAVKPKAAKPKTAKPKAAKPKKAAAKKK
UniProt P49427, sequence (P49427 whole entry): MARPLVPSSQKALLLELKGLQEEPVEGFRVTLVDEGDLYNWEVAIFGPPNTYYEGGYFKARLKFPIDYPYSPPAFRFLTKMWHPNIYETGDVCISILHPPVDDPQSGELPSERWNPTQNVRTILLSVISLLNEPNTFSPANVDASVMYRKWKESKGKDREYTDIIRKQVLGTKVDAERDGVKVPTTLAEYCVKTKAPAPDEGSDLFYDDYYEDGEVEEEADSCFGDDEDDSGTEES
UniProt P10515, sequence (P10515 whole entry): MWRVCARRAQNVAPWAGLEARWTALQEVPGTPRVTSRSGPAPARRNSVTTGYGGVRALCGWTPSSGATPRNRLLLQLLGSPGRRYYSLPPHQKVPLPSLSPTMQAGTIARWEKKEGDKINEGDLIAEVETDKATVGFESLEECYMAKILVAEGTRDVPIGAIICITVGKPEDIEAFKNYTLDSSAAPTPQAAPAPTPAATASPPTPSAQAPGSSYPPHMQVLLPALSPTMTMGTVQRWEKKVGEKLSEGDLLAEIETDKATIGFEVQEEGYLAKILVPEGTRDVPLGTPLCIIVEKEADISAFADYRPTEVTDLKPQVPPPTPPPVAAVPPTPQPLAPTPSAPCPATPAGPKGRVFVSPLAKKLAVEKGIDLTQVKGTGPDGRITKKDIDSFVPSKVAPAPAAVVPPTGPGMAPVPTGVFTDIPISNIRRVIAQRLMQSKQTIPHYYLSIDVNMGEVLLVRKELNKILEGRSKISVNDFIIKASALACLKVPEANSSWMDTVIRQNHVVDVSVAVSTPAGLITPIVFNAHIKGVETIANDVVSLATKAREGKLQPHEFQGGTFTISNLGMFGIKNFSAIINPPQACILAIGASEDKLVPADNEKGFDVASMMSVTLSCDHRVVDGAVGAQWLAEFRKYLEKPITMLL
UniProt O75582, sequence (O75582 whole entry, looked up, one chain of several): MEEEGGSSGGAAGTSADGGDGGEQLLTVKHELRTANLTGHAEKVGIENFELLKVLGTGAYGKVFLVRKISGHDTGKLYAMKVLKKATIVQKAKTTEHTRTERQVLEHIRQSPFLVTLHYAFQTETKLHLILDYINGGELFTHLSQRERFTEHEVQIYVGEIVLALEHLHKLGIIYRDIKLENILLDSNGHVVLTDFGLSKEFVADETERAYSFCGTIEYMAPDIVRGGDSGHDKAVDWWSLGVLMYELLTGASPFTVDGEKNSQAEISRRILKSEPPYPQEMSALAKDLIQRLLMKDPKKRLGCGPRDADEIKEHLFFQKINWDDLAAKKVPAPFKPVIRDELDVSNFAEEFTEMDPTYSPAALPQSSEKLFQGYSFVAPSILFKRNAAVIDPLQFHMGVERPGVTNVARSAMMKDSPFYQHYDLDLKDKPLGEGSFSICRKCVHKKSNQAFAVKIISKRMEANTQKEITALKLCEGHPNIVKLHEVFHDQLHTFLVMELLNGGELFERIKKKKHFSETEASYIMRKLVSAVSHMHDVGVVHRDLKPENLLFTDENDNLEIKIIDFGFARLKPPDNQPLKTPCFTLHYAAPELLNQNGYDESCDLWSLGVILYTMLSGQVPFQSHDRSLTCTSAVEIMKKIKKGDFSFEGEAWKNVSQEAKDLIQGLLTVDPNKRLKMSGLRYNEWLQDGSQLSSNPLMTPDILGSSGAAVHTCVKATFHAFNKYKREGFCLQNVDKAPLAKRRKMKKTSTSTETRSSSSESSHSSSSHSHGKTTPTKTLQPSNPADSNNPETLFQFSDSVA
UniProt P51532, sequence (P51532 whole entry, one chain of several): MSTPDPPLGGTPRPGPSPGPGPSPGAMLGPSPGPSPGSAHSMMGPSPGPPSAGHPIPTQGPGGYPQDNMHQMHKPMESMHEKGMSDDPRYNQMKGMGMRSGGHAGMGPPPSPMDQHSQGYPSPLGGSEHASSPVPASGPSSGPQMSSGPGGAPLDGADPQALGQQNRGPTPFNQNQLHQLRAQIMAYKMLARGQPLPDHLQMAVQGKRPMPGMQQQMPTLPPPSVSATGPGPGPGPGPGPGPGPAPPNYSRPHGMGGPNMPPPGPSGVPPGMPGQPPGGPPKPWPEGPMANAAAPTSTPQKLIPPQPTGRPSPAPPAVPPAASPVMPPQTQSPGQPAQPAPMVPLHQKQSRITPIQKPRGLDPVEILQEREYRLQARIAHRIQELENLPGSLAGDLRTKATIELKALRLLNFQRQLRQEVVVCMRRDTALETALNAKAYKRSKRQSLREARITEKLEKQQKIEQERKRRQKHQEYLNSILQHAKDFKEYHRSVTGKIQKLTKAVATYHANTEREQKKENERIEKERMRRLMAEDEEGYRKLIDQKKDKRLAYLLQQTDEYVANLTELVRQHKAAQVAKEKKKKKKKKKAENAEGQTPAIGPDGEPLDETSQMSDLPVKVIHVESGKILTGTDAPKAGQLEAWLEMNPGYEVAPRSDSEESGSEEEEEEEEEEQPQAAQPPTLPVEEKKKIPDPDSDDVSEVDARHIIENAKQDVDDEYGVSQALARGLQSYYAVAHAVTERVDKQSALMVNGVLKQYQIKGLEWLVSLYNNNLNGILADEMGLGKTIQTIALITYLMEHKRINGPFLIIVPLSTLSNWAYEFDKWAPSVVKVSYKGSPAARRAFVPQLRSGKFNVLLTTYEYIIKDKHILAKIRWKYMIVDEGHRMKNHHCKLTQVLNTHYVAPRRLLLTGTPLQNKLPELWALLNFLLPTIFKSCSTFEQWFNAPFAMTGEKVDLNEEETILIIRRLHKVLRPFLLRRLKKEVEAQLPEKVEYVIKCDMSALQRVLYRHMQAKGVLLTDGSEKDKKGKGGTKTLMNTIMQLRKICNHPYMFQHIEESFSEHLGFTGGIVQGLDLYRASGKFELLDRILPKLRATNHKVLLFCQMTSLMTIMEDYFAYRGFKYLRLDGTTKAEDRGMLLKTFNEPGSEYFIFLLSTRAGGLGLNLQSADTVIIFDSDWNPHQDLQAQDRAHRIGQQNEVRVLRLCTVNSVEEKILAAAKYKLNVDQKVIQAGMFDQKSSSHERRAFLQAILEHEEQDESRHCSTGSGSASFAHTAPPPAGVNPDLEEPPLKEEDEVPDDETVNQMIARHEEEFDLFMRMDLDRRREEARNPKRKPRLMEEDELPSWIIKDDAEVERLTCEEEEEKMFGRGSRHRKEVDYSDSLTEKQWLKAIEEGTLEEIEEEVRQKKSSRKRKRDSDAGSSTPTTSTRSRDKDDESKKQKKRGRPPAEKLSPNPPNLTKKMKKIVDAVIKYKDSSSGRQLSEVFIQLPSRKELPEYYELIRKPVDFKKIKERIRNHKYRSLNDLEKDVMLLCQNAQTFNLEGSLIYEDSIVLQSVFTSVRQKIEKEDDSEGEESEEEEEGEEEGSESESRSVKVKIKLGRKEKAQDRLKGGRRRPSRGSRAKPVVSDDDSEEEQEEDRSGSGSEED
UniProt P16949, sequence (P16949 whole entry): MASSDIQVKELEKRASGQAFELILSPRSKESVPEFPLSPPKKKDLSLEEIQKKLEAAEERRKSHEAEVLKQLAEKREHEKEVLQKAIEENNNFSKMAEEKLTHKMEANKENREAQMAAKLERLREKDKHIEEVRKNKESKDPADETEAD
UniProt O76003, sequence (O76003 whole entry): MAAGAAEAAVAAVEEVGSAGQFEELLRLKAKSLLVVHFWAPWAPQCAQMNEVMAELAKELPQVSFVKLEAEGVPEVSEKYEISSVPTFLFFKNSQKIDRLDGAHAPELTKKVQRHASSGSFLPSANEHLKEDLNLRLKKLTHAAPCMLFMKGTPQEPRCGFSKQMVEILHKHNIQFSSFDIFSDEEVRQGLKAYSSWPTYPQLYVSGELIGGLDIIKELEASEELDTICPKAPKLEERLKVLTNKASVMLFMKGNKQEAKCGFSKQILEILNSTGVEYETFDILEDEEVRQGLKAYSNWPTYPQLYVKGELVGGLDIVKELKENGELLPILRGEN

Target	NP40-soluble protein abundance (concentration: 0.1mM)	NP40-soluble protein abundance (concentration: 0.5mM)	NP40-soluble protein abundance (concentration: 1mM)	NP40-soluble protein abundance (concentration: 2mM)	NP40-soluble protein abundance (concentration: 4mM)	NP40-soluble protein abundance (concentration: 6mM)	NP40-soluble protein abundance (concentration: 8mM)	NP40-soluble protein abundance (concentration: 10mM)
CDC34 (UniProt P49427)	1.69 ± 0.2	1.07 ± 0.037	1.79 ± 0.077	1.15 ± 0.11	1.16 ± 0.092	1.12 ± 0.1	1.01 ± 0.078	1.06 ± 0.084
K7EPN2|P22830|P22830-2 (UniProt P22830)	1.06 ± 0.013	1.06 ± 0.034	0.972 ± 0.015	0.945 ± 0.055	0.958 ± 0.039	0.939 ± 0.03	0.928 ± 0.043	0.885 ± 0.05
UniProt P04150|P04150-10|P04150-2|P04150-3|P04150-5|P04150-6|P04150-7|P04150-8|P04150-9|P04150-11|P04150-12|P04150-13	0.899 ± 0.13	0.946 ± 0.032	1.14 ± 0.072	1.07 ± 0.029	1.01 ± 0.043	0.999 ± 0.055	1.02 ± 0.046	1.05 ± 0.069
HMGN2 (UniProt P05204)	0.992 ± 0.2	1 ± 0.14	1.31 ± 0.23	1.46 ± 0.35	1.5 ± 0.11	1.89 ± 0.35	1.7 ± 0.41	2.68 ± 0.3
H7C0Q6|Q9C037|Q9C037-2|Q9C037-3 (UniProt Q9C037)	1.08 ± 0.076	1.037 ± 0.0073	1.03 ± 0.068	0.998 ± 0.052	0.968 ± 0.069	0.981 ± 0.063	0.979 ± 0.07	0.918 ± 0.074
UniProt P09651|P09651-2	1.03 ± 0.067	1.11 ± 0.082	1.17 ± 0.11	1.16 ± 0.065	1.16 ± 0.08	1.22 ± 0.089	1.3 ± 0.22	1.25 ± 0.16
EIF2S3 (UniProt P41091)	1.02 ± 0.024	1.05 ± 0.045	0.967 ± 0.015	0.98 ± 0.071	0.981 ± 0.04	0.995 ± 0.038	0.956 ± 0.025	0.931 ± 0.065
DLAT (UniProt P10515)	1.11 ± 0.22	1.28 ± 0.39	1.47 ± 0.56	1.85 ± 0.82	2.12 ± 1.1	2.06 ± 1.1	1.98 ± 0.98	1.91 ± 0.99
HIST1H1E (UniProt P10412)	1.02 ± 0.12	1.05 ± 0.1	1.13 ± 0.15	1.24 ± 0.11	1.26 ± 0.055	1.38 ± 0.064	1.28 ± 0.18	2.05 ± 0.41
GLRX3 (UniProt O76003)	0.92 ± 0.052	0.946 ± 0.058	0.934 ± 0.068	0.882 ± 0.088	0.864 ± 0.075	0.885 ± 0.085	0.885 ± 0.035	0.871 ± 0.081
ARID1A (UniProt O14497)	0.993 ± 0.031	1.06 ± 0.016	1.08 ± 0.055	1.08 ± 0.084	1.1 ± 0.1	1.12 ± 0.12	1.16 ± 0.17	1.13 ± 0.17
UniProt O43760|O43760-2	0.957 ± 0.086	0.909 ± 0.12	0.911 ± 0.076	0.915 ± 0.083	0.908 ± 0.088	0.852 ± 0.11	0.843 ± 0.15	0.884 ± 0.091
ZKSCAN1 (UniProt P17029)	0.9748 ± 0.0051	0.986 ± 0.034	0.987 ± 0.047	0.958 ± 0.024	0.963 ± 0.015	0.978 ± 0.026	1 ± 0.075	0.993 ± 0.041
NUDT21 (UniProt O43809)	1.11 ± 0.12	1.39 ± 0.12	1.64 ± 0.21	1.86 ± 0.31	2.02 ± 0.39	2.04 ± 0.35	1.97 ± 0.25	2.07 ± 0.44
UniProt P28907	0.92 ± 0.058	0.876 ± 0.075	0.927 ± 0.063	0.902 ± 0.091	0.891 ± 0.088	0.925 ± 0.088	0.895 ± 0.1	0.894 ± 0.058
UniProt P51532|P51532-2|P51532-3|P51532-4|P51532-5|Q9HBD4	1.016 ± 0.0073	1.07 ± 0.045	1.1 ± 0.083	1.15 ± 0.13	1.19 ± 0.15	1.2 ± 0.17	1.24 ± 0.23	1.21 ± 0.21
UniProt O75554|O75554-2	1.01 ± 0.045	1.07 ± 0.1	1.08 ± 0.083	1.05 ± 0.12	1.04 ± 0.059	1.09 ± 0.12	1.12 ± 0.072	1.06 ± 0.034
PYGB (UniProt P11216)	1.11 ± 0.12	1.19 ± 0.21	1.2 ± 0.28	1.45 ± 0.5	1.71 ± 0.63	1.78 ± 0.69	1.75 ± 0.61	1.79 ± 0.67
UniProt P35606|P35606-2	1.04 ± 0.075	1.07 ± 0.11	0.994 ± 0.089	1.04 ± 0.12	1.04 ± 0.12	1.03 ± 0.12	1.01 ± 0.097	0.984 ± 0.087
PARP1 (UniProt P09874)	1.02 ± 0.026	1.05 ± 0.034	1.05 ± 0.033	1.15 ± 0.052	1.31 ± 0.069	1.43 ± 0.054	1.47 ± 0.043	1.5 ± 0.028
UniProt O96028|O96028-3|O96028-5	1.04 ± 0.032	1.06 ± 0.049	1.19 ± 0.027	1.26 ± 0.027	1.44 ± 0.053	1.49 ± 0.047	1.59 ± 0.067	1.69 ± 0.062
UniProt O75582|A0A0A0MQV2	1.05 ± 0.079	1.06 ± 0.059	0.965 ± 0.044	0.965 ± 0.068	0.979 ± 0.083	0.965 ± 0.056	0.934 ± 0.031	0.912 ± 0.044
UniProt O95793|O95793-2	0.997 ± 0.045	1.02 ± 0.044	1.1 ± 0.079	1.18 ± 0.076	1.33 ± 0.11	1.42 ± 0.13	1.54 ± 0.2	1.82 ± 0.31
IGHMBP2 (UniProt P38935)	1.07 ± 0.072	1.09 ± 0.1	1.14 ± 0.099	1.26 ± 0.17	1.44 ± 0.26	1.6 ± 0.27	1.7 ± 0.43	1.92 ± 0.48
ZBTB24 (UniProt O43167)	1.09 ± 0.18	1.09 ± 0.2	1.02 ± 0.21	1.05 ± 0.2	1.06 ± 0.24	0.976 ± 0.11	1 ± 0.053	1.08 ± 0.14
STMN1 (UniProt P16949)	0.911 ± 0.0092	0.899 ± 0.048	0.994 ± 0.014	0.909 ± 0.042	0.85 ± 0.069	0.935 ± 0.1	0.971 ± 0.089	0.995 ± 0.041
UniProt P27540|P27540-2|P27540-4	0.978 ± 0.071	0.957 ± 0.12	0.957 ± 0.027	0.982 ± 0.11	1.02 ± 0.023	0.961 ± 0.055	0.961 ± 0.059	0.927 ± 0.027
UniProt O43865	0.969 ± 0.025	0.99 ± 0.044	0.959 ± 0.057	0.944 ± 0.025	0.914 ± 0.021	0.955 ± 0.029	0.973 ± 0.056	0.98 ± 0.047
UniProt O95758-2|O95758-6|O95758|O95758-1|O95758-4|O95758-5|O95758-7	1.02 ± 0.074	0.974 ± 0.052	1.02 ± 0.064	1.05 ± 0.11	0.994 ± 0.088	0.972 ± 0.05	0.959 ± 0.058	0.951 ± 0.038
